# Rows were chosen to be rich in hits. Some 2.4% of all compounds tested hit in one or more screens of this group.
# ADAM17 inh = ADAM17 inhibition, QFRET primary screen; recombinant ADAM17, EDANS/DABCYL FRET peptide cleavage; inhibition, % at 6.95 µM; hit rate 0.83% among 370,000;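 active means inhibition above the mean of compounds lying between control limits plus 3 SD, set per campaign, cut at about 8.5% in these data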;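 further: 0% = DMSO-only wells as the low control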
# APOBEC3A inh = human APOBEC3A DNA deaminase inhibition. P31941. recombinant A3A, FAM/TAMRA ssDNA deamination fluorescence. inhibition, % at 20 µM. hit rate 0.41% among 330,000. AID 493011;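 active means at least 40% inhibition at 20 µM here, with at most 30% in a related deaminase screen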;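 further: plate controls were A3A with DMSO for no effect and wells lacking A3A enzyme for full effect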
# Target sequence (P31941 whole entry, looked up): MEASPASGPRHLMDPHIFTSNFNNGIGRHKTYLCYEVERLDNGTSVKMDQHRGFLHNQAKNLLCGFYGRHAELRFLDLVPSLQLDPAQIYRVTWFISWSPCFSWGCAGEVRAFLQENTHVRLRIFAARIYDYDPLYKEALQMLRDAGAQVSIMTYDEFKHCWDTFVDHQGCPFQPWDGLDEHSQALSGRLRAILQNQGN
# A3G deaminase = blocks human APOBEC3G single-stranded DNA deamination. hit rate 0.28% among 330,000. inhibition, % at 20 µM. recombinant A3G, ssDNA deamination FAM/TAMRA fluorescence. Q9HC16. AID 493012;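 active means inhibition of at least 40% at 20 µM, with no more than 30% in the related APOBEC3A deaminase screen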;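 further: plate controls were DMSO wells with A3G for no effect and wells lacking A3G enzyme for full effect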
# ADAM10 inh = inhibitors of human ADAM10 | O14672 | recombinant ADAM10, EDANS/DABCYL FRET peptide cleavage, 3 h | inhibition, % at 7 µM | hit rate 0.62% among 370,000 | AID 720582;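 active means inhibition above a per-campaign cutoff equal to the mean of compounds falling between control-based bounds plus 3 SD, cut at about 20% in these data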;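 further: 0% = DMSO wells while the 100% control is not disclosed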
# CendR NRP1 mod = modulators of CendR peptide binding to human neuropilin-1; AID 602438; O14786; FAM-RPARPAR peptide binding to NRP-1, fluorescence polarization; hit rate 0.85% among 360,000; inhibition, % at 25 µM;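 active means inhibition or corrected inhibition above about 18%, plus a signal ratio from 0.5 to 1.5, limit read from the data, passing the limit was not always enough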
# A3G conf = confirmation of human APOBEC3G DNA deaminase inhibitors | shares compounds with A3G deaminase | recombinant A3G ssDNA deaminase, UDG/FAM-TAMRA fluorescence | inhibition, % at 20 µM | hit rate 72% among 890;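 active means inhibition reaching a set limit in any replicate at 20 µM, the limit being 80% of the first screen's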
# UDG ctr A3G = counter-screen for APOBEC3G inhibitors: E. coli UDG; shares compounds with A3G deaminase; UDG counterscreen, FAM/TAMRA oligo fluorescence; inhibition, % at 20 µM; 710 tested, under 10 active;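 active means compounds giving 40% or more inhibition at 20 µM in any one of the three replicates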;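 further: plate controls were DMSO wells with UDG and oligo for no effect and DMSO wells lacking both for full effect; inhibitors lower the FAM signal released by uracil excision and alkaline cleavage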
# Target sequence (P12295 whole entry, looked up): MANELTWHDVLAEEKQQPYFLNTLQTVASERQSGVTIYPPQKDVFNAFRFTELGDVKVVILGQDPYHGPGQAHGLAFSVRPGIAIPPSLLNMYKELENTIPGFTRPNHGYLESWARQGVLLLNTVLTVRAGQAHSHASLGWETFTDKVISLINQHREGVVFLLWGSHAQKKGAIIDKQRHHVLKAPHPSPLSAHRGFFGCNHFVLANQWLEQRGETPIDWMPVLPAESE
# The depositor's hits bear a star; i = inactive; nt = no result given.
SMILES,ADAM17 inh,APOBEC3A inh,A3G deaminase,ADAM10 inh,CendR NRP1 mod,A3G conf,UDG ctr A3G
COc1ccc(-n2c(SCC(=O)C(C)(C)C)nc3c(sc(=S)n3-c3ccccc3)c2=O)c(OC)c1,7,1,40*,17,-10,50*,-2
CCOC(=O)c1sc(NC(=O)CN2C(=O)NC3(CC(C)CC(C)(C)C3)C2=O)c(C(=O)OCC)c1C (centres undefined),-3,4,-3,-2,0,nt,nt
COc1cc2cc3c(N)c(C(=O)Nc4sc(C)c(C)c4C#N)sc3nc2cc1OC,-256,19,48*,i,-95,27*,4
C=CCn1c(N)c(C(=O)NCCC2=CCCCC2)sc1=S,2,2,47*,4,0,8,nt
Fc1cccc(-c2n[nH]c(=S)n2-c2ccccc2)c1,-7,-4,41*,2,3,86*,-2
Nc1nonc1C(=O)NCCNCc1ccccc1OCc1ccccc1F,-7,4,1,0,17,nt,nt
CC(C)C[C@@H]1COc2cccc(N3CCCC3)c2S(=O)(=O)N1,-4,nt,nt,-8,nt,nt,nt
C[C@@H]1C=CCCO[C@]12C(=O)N(Cc1ccc(Br)cc1)c1cccc(Br)c12,-1,nt,nt,-1,nt,nt,nt
COc1ccc(OCc2nnc(SCC(=O)N(C)Cc3ccccc3)n2N)cc1,-3,3,47*,0,0,41*,-4
CC(C)C(=O)NC(c1cccc([N+](=O)[O-])c1)c1ccc2cccnc2c1O (centres undefined),8,-6,11,17,7,nt,nt
O=C(NC(=S)Nc1ccc(S(=O)(=O)Nc2nccs2)cc1)c1ccccc1,0,-1,-1,9,18,nt,nt
C=C(C)C(=O)Nc1cccc(C2=NOC3(C2)C[C@H](C(N)=O)N(C(=O)COc2ccc(Cl)cc2)C3)c1 (some centres undefined),-5,23,88*,-5,-9,91*,-3
N#Cc1ccc(N=c2ssnc2Cl)cc1,-4,-2,73*,-10,-3,91*,-3
COC(=O)c1ccc2c(C(C)c3ccccc3O)c[nH]c2c1 (centres undefined),-91,nt,nt,-285,nt,nt,nt
Cc1ccc(C(=O)CSc2ccc(-c3ccccc3)nn2)cc1,3,-3,74*,12,-8,16,-1
CC1=C(C(=O)N(C)C)CC(CC(=O)NCCCCc2ccccc2)C(=O)N1Cc1ccc(F)cc1 (centres undefined),-2,nt,nt,-7,-5,nt,nt
CC(=O)c1sc2nc(-c3cccs3)ccc2c1N,-153,6,44*,i,-15,31*,-2
COc1ccccc1/C=C/CN1CCOCC1,nt,-2,-5,nt,7,nt,nt
S=c1[nH]nc(COc2ccccc2)n1/N=C/c1ccncc1,-2,-7,62*,-8,6,82*,-2
COc1cc(/C=N/n2c(COc3ccccc3)n[nH]c2=S)cc(Br)c1O,-5,1,46*,-12,-10,70*,-2
COc1ccc(S(=O)(=O)/N=C2\C=C(Nc3ccc(O)cc3)C(=O)c3ccccc32)cc1,7,0,-3,20,18,nt,nt
NC(=O)c1c(NC(=O)C2CCCO2)sc2c1CCCC2 (centres undefined),-4,5,40*,-10,0,26,nt
C=CCN1[C@H](CC(C)C)COc2cc(F)ccc2S1(=O)=O,-3,nt,nt,0,nt,nt,nt
C=C(C)C(=O)Nc1cccc(C2=NOC3(C2)C[C@H](C(N)=O)N(C(=O)c2ccccc2)C3)c1 (some centres undefined),-1,10,63*,1,-14,65*,3
S=c1[nH]c(-c2ccccc2)cn1/N=C/c1cccnc1,-8,-9,50*,-16,5,73*,2
O=C(CSc1nc2ccccc2s1)NNC(=S)Nc1ccccc1,0,3,-7,-4,18,nt,nt
COc1ccccc1-c1nn2c(C3COc4ccccc4O3)nnc2s1 (centres undefined),-2,-2,51*,-5,0,3,4
O=C(Nc1cc(S(=O)(=O)N2CCOCC2)ccc1N1CCCC1)c1ccc2c(c1)S(=O)(=O)c1ccccc1C2=O,-4,6,64*,-9,3,74*,nt
CCOC(=O)[C@@]12CCCC3=C1N(CCC3)C(=O)[C@H]2CC(=O)NCC12CC3CC(CC(C3)C1)C2,-4,nt,nt,-3,nt,nt,nt

# Screening results: PubChem BioAssay, several laboratories
